The supplement of paper PMC12494721
Counter-ions that a name gives are not always drawn. A number with no mark means an inactive call.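 Rule for the calls: for the amine columns active = adjusted P below 0.05 in both replicates with a change the same way and a mean fold change under 0.8 or over 1.25; inactive = the rest.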

tested on: Klebsiella aerogenes DSM 30053; experiment: fold change of Cadaverine concentration vs plate DMSO controls (fold change (ratio)); higher = more amine produced, active = hit call of the paper (significant change in both replicates, either direction); settings: incubation time: 27 h, anaerobic, 37 °C
How it was run: (§1)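 Extracts of whole anaerobic mGAM cultures were analysed for amines by LC–triple-quadrupole MS with dynamic MRM and external calibration curves, with drift corrected within batch. Four gut strains were grown at 37 °C for 27 h in 80 µL wells with compounds at 20 µM final, sweeteners at 50 µM final. Each value expresses fold change over plate DMSO controls. The average of 2 biological replicates is shown.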

| Structure (SMILES) | fold change of Cadaverine concentration |
| --- | --- |
| O=C1C(CC[S+]([O-])c2ccccc2)C(=O)N(c2ccccc2)N1c1ccccc1 (stereo not drawn) [Sulfinpyrazone] (20 µM) | 1.01 |
| CCC(C)C(C(=O)OCC[N+](C)(CC)CC)c1ccccc1 (stereo not drawn) [Valethamate bromide] (20 µM) | 1 |
| CCOC(=O)C1=C(C)NC(C)=C(C(=O)OC)C1c1cccc(Cl)c1Cl (stereo not drawn) [Felodipine] (20 µM) | 1.01 |
| COc1c(N2C[C@@H]3CCCN[C@@H]3C2)c(F)cc2c(=O)c(C(=O)O)cn(C3CC3)c12 [Moxifloxacin] (20 µM) | 0.982 |
| C[C@H]1COc2c(N3CCN(C)CC3)c(F)cc3c(=O)c(C(=O)O)cn1c23 [Levofloxacin] (20 µM) | 0.953 |
| NC(=O)c1cc[n+](CC2=C(C(=O)O)N3C(=O)[C@@H](NC(=O)C(c4ccccc4)S(=O)(=O)[O-])[C@H]3SC2)cc1 (stereo partly drawn) [Cefsulodin Sodium Salt Hydrate] (20 µM) | 0.992 |
| CO[C@@]1(NC(=O)CSCC#N)C(=O)N2C(C(=O)O)=C(CSc3nnnn3C)CS[C@@H]21 [Cefmetazole sodium salt] (20 µM) | 1.03 |
| CCN1CCN(C(=O)N[C@@H](C(=O)N[C@@H]2C(=O)N3C(C(=O)O)=C(CSc4nnnn4C)CS[C@H]23)c2ccc(O)cc2)C(=O)C1=O [Cefoperazone dihydrate] (20 µM) | 1.13 |
| CC/C(=C(\c1ccccc1)c1ccc(OCCN(C)C)cc1)c1ccccc1 [Tamoxifen citrate] (20 µM) | 1 |
| C#C[C@]1(O)CC[C@H]2[C@@H]3CCC4=CCCC[C@@H]4[C@H]3CC[C@@]21C [Lynestrenol] (20 µM) | 0.989 |

tested on: Ruminococcus gnavus DSM 108212; experiment: fold change of 2-Phenylethylamine concentration vs plate DMSO controls (fold change (ratio)); higher = more amine produced, active = hit call of the paper (significant change in both replicates, either direction); settings: incubation time: 27 h, anaerobic, 37 °C
How it was run: as §1

| Structure (SMILES) | fold change of 2-Phenylethylamine concentration |
| --- | --- |
| CC(=O)Nc1ccc(O)cc1 [Acetaminophen] (20 µM) | 1.12 |
| CC(C)(C)CC(C)(C)c1ccc(OCCOCC[N+](C)(C)Cc2ccccc2)cc1 [Benzethonium chloride] (20 µM) | 0.895 |
| C[C@H]1[C@H](NC(=O)/C(=N\OC(C)(C)C(=O)O)c2csc(N)n2)C(=O)N1S(=O)(=O)O [Aztreonam] (20 µM) | 1.04 |
| Nc1ccn([C@@H]2CS[C@H](CO)O2)c(=O)n1 [Lamivudine] (20 µM) | 1.02 |
| Cc1nnc(SCC2=C(C(=O)O)N3C(=O)[C@@H](NC(=O)Cn4cnnn4)[C@H]3SC2)s1 [Cefazolin sodium salt] (20 µM) | 0.0761 (active) |
| CN(C)CCCN1c2ccccc2CCc2ccccc21 [Imipramine hydrochloride] (20 µM) | 0.963 |
| Clc1ccccc1CN1CCc2sccc2C1 [Ticlopidine hydrochloride] (20 µM) | 0.977 |
| COc1ccc(CCN(C)CCCC(C#N)(c2ccc(OC)c(OC)c2)C(C)C)cc1OC (stereo not drawn) [Verapamil hydrochloride] (20 µM) | 0.95 |
| Cc1cnc(NC(=O)C2=C(O)c3ccccc3S(=O)(=O)N2C)s1 [Meloxicam] (20 µM) | 1.03 |
| C=C[C@H]1CN2CC[C@H]1C[C@@H]2[C@@H](O)c1ccnc2ccc(OC)cc12 [Quinidine hydrochloride monohydrate] (20 µM) | 1 |
| C[C@H](CS)C(=O)N1CCC[C@H]1C(=O)O [Captopril] (20 µM) | 1.04 |
| CC(C)Cc1ccc([C@H](C)C(=O)O)cc1 [(S,+) Ibuprofen] (20 µM) | 1.11 |
| O=C(O)CCNC(=O)c1ccccc1 [Betamipron] (20 µM) | 0.956 |
| CCc1c2c(nc3ccc(OC(=O)N4CCC(N5CCCCC5)CC4)cc13)-c1cc3c(c(=O)n1C2)COC(=O)[C@]3(O)CC [Irinotecan hydrochloride trihydrate] (20 µM) | 0.89 |
| Nc1nc2c(ncn2COCCO)c(=O)[nH]1 [Acyclovir] (20 µM) | 1.15 |
| Nc1ncn(C2OC(CO)C(O)C2O)c(=O)n1 (stereo not drawn) [Azacytidine-5] (20 µM) | 0.935 |
| CCN(CC)CCNC(=O)c1ccc(N)cc1 [Procainamide hydrochloride] (20 µM) | 1.05 |
| O=C(O)c1cn(C2CC2)c2cc(N3CCNCC3)c(F)cc2c1=O [Ciprofloxacin hydrochloride monohydrate] (20 µM) | 0.863 |
